Screening data deposited in PubChem BioAssay by several laboratories.
Most compounds without a hit are left out; they make up all but 1.3% or so of the library.
Phagocyt inh – macrophage phagocytosis inhibition. inhibition, % at 5 µM. AID 1029. 0.07% of 110,000 active. J774A.1 macrophage IgG-bead phagocytosis, imaging;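 active means inhibition above the mean of the plate negative controls plus 5 SD, cut at about 13% in these data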;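 further: phagocytic index as fraction of beads internalized from green versus red external bead signal; plate controls were DMSO negative control for no effect and cytochalasin-D positive control for full effect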
GALR2 agonist – activates the human galanin receptor 2; O43603; GALR2-expressing cells, agonist activation read-out; activation, % (no concentration beside the values); 0.48% of 140,000 active; AID 803; in the data active means activation above about 5%, passing the limit was not always enough;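 further: 0% = vehicle buffer wells and 100% = reference agonist at full effect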
S1P2 antag – antagonists of human S1P2 receptor | cell-based S1P2 antagonist assay, inhibition at 5 uM | inhibition, % at 5 µM | 0.21% of 97,000 active; in the data active means inhibition above about 45%;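 further: CRE beta-lactamase reporter cells expressing human S1P2 stimulated with S1P; 0% = agonist at EC80 alone and 100% = agonist plus reference antagonist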
Target sequence (O95136 whole entry, looked up): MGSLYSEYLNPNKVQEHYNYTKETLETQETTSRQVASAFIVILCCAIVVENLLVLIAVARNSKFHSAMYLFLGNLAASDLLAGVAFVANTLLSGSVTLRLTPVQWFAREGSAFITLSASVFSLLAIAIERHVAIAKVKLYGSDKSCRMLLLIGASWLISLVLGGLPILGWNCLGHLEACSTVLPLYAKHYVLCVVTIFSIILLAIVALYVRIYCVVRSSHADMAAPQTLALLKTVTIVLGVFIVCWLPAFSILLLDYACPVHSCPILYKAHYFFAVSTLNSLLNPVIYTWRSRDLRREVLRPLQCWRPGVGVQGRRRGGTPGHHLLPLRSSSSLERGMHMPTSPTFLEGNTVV
GALR2 antag – blocks the human galanin receptor 2; O43603; GALR2-expressing cells, antagonist mode; inhibition, % at 4 µM; 0.39% of 140,000 active; AID 828;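 further: cells stimulated with galanin 1-16 at roughly its EC80; 0% = agonist challenge control and 100% = basal control without agonist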
Calb biofilm kill – kills Candida albicans biofilms | C. albicans biofilm + clotrimazole, Alamar Blue | inhibition, % at 6 µM | 0.14% of 85,000 active;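 active means inhibition above 20%; inactive means inhibition below 20%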;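 further: preformed 24 hr biofilms exposed to compound for 48 hr; 0% = biofilm without compound and 100% = blank killed by clotrimazole plus chlorhexidine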
S1P2 ag – S1P2 (human) receptor agonism; 0.46% of 97,000 active; activation, % at 4.5 µM; O95136; AID 729; S1P2-expressing cell line, agonist reporter read-out; in the data active means activation above about 16%;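 further: 0% = vehicle low control and 100% = maximal reference agonist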
GALR2 blk conf – GALR2 (human) antagonism confirmed; shares compounds with GALR2 antag; GALR2-expressing cells, antagonist mode, inhibition; 60% of 480 active; inhibition, % at 4 µM; AID 866;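 further: cells stimulated with galanin at about its EC80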
BLA inh counter – counter-screen for GALR2 antagonists: beta-lactamase reporter inhibitors; shares compounds with GALR2 antag; CHO NFAT-BLA reporter, beta-lactamase FRET, thapsigargin-stimulated; inhibition, % at 4.2 µM; 36% of 480 active; AID 867;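 active means inhibition above the mean inhibition across tested compounds plus 3 SD, cut at about 27% in these data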;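 further: 0% = 500 nM thapsigargin stimulated wells and 100% = unstimulated BSA only wells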
Active calls of the source: *. Unless noted, no stated cut-off is given here; in the data, active means inhibition above about 27%; inactive means the rest.

`COc1ccc(C(=O)c2sc3nc(-c4ccccc4)ccc3c2N)cc1` gave GALR2 agonist -2, GALR2 antag 32*, GALR2 blk conf 42* and BLA inh counter 49*.
O=C(Oc1ccccc1/C=C\C(=O)c1cc2ccccc2o1)c1ccccc1 was read as Phagocyt inh -3, GALR2 agonist -1, GALR2 antag 27*, GALR2 blk conf 26 and BLA inh counter 14.
For N#Cc1c(NC(=O)/C=C/c2ccco2)sc2c1CCCC2 the results were Phagocyt inh 20, GALR2 agonist 5.9*, GALR2 antag 31*, GALR2 blk conf 32* and BLA inh counter 64*.
Screening Cc1cc(N/N=C/c2ccc(O)c(C)c2O)nc(-c2ccccc2O)n1 returned Phagocyt inh -10, GALR2 agonist -2, GALR2 antag 31*, GALR2 blk conf 33* and BLA inh counter 12.
N#Cc1cc2c(nc1SCc1nc3ccccc3[nH]1)CCC2 was read as Phagocyt inh 0, GALR2 agonist 0, S1P2 antag 14, GALR2 antag 28*, Calb biofilm kill 1, S1P2 ag 0, GALR2 blk conf 30* and BLA inh counter 16.
`O=c1c(Cl)c(Cl)cnn1Cc1ccccc1Cl` gave Phagocyt inh -4, GALR2 agonist 2, GALR2 antag 63*, GALR2 blk conf 64* and BLA inh counter 61*.
Screening CC(=O)Nc1ccccc1OCC(=O)c1cc(C)n(Cc2cccs2)c1C returned Phagocyt inh 2, GALR2 agonist -1, GALR2 antag 39*, Calb biofilm kill 0, GALR2 blk conf 51* and BLA inh counter 24.
For CC(=O)/C=C/n1c(=S)oc2ccccc21 the results were Phagocyt inh 6, GALR2 agonist -2, GALR2 antag 42*, GALR2 blk conf 77* and BLA inh counter 65*.
For CCC(C(=O)N1CCc2ccccc2C1)n1nc(C)n2c(cc3occc32)c1=O (stereo not drawn) the results were Phagocyt inh -1, GALR2 agonist -1 and GALR2 antag 12.
CCC(C)(C)n1nnnc1CN(Cc1ccc(Cl)cc1)Cc1ccco1 was read as Phagocyt inh 0, GALR2 agonist -1, S1P2 antag -9, GALR2 antag -4, Calb biofilm kill 4 and S1P2 ag -2.
Screening CC(NS(=O)(=O)c1ccc(Br)cc1)C(N)=O (stereo not drawn) returned Phagocyt inh -2, GALR2 agonist -1, S1P2 antag 2, GALR2 antag 0, Calb biofilm kill -1 and S1P2 ag -3.
Cc1cc(N2CCN(C(c3ccccc3)c3ccccc3)CC2)n2ncnc2n1 was read as Phagocyt inh -2, GALR2 agonist -1, S1P2 antag 14, GALR2 antag -1, Calb biofilm kill 9 and S1P2 ag -4.
For COc1ccc(Br)cc1CNC(=O)CCN1C(=O)COc2ccccc21 the results were Phagocyt inh -1, GALR2 agonist -1, GALR2 antag 8 and Calb biofilm kill 5.
`COCC(=O)Nc1ccc(S(=O)(=O)Nc2ncccn2)cc1` gave Phagocyt inh -1, GALR2 agonist -1, S1P2 antag -7, GALR2 antag -1 and S1P2 ag -2.
`Cc1ccccc1CS(=O)(=O)c1nnc([C@H](Cc2ccccc2)NC(=O)OC(C)(C)C)o1` gave Phagocyt inh 1, GALR2 agonist 3, S1P2 antag 24, GALR2 antag 28*, Calb biofilm kill 6, S1P2 ag -5, GALR2 blk conf 33* and BLA inh counter 56*.
Screening COc1ccc(C(=O)c2nc3c(n2O)CCCC3)cc1OC returned Phagocyt inh -1, GALR2 agonist -2, S1P2 antag -11, GALR2 antag 14, Calb biofilm kill 1 and S1P2 ag -2.
Screening N#Cc1c(-c2ccccc2F)cc(C2CC2)nc1SCC(=O)c1cccs1 returned Phagocyt inh -15, GALR2 agonist -1, GALR2 antag 28*, GALR2 blk conf 32* and BLA inh counter 32*.
For CC(NC(=O)CN(C)Cc1nc2ccccc2c(=O)[nH]1)c1ccccc1 (stereo not drawn) the results were Phagocyt inh 0, GALR2 agonist -3, S1P2 antag -9, GALR2 antag 36*, Calb biofilm kill 1, S1P2 ag -4, GALR2 blk conf 3 and BLA inh counter 4.
For CCOC(=O)C1=C(O)c2ccccc2C(=O)/C1=C\c1ccc(C)cc1 the results were Phagocyt inh -5, GALR2 agonist -1, GALR2 antag 30*, GALR2 blk conf 15 and BLA inh counter 14.
For O=C1c2cccc3c([N+](=O)[O-])ccc(c23)C(=O)N1c1nccs1 the results were Phagocyt inh 0, GALR2 agonist 2, S1P2 antag 51*, GALR2 antag 50*, Calb biofilm kill -4, S1P2 ag -10, GALR2 blk conf 55* and BLA inh counter 35*.
CN(C)c1ccc(/C=C2\SC(=O)N(CC(O)Cn3c4ccccc4c4ccccc43)C2=O)cc1 (stereo not drawn) was read as Phagocyt inh -9, GALR2 agonist -1 and GALR2 antag -5.
Screening Cc1ccc(S(=O)(=O)CCC(=O)c2ccc(O)cc2O)cc1 returned Phagocyt inh -1, GALR2 agonist -2, S1P2 antag -1, GALR2 antag -4, Calb biofilm kill 0 and S1P2 ag -2.
Screening CN(/N=C\c1ccc(O)c(O)c1)c1nc(-c2ccccc2)cc(-c2ccccc2)n1 returned Phagocyt inh 0, GALR2 agonist 0, GALR2 antag 47*, GALR2 blk conf 64* and BLA inh counter 81*.
Screening COc1ccc(S(=O)(=O)NCC(c2cccnc2)N2CCN(c3ccccc3OC)CC2)cc1C (stereo not drawn) returned GALR2 agonist -2, S1P2 antag 14, GALR2 antag -11, Calb biofilm kill -3 and S1P2 ag -1.
For Cc1nn(C)c(C)c1N1C(=O)c2cccc3c(N)ccc(c23)C1=O the results were Phagocyt inh -5, GALR2 agonist -1, GALR2 antag 32*, GALR2 blk conf 20 and BLA inh counter 25.
`CC(=O)NCCn1c(SCc2ccccc2F)nc2ccccc2c1=O` gave Phagocyt inh 2, GALR2 agonist 0, S1P2 antag -2, GALR2 antag 5, Calb biofilm kill 2 and S1P2 ag -7.
Screening CCn1c2ccccc2c2cc(NC(=O)c3cc(OC)c(OC)c(OC)c3)ccc21 returned GALR2 agonist 1, S1P2 antag -13, GALR2 antag 29*, S1P2 ag 5, GALR2 blk conf 43* and BLA inh counter 67*.
For O=C(CCCn1c(=S)[nH]c2cc3c(cc2c1=O)OCO3)N1CCc2ccccc2C1 the results were GALR2 agonist -4, S1P2 antag 2, GALR2 antag 28*, Calb biofilm kill 0, S1P2 ag -2, GALR2 blk conf 7 and BLA inh counter 5.
CCCCCCCCNc1ncnc2ccccc12 was read as Phagocyt inh -1, GALR2 agonist -1, S1P2 antag 78*, GALR2 antag 39*, Calb biofilm kill 6, S1P2 ag -3, GALR2 blk conf 54* and BLA inh counter 18.
Nc1c(C(=O)Nc2ccccc2F)sc2nc(-c3ccco3)ccc12 was read as Phagocyt inh 1, GALR2 agonist -1, S1P2 antag 34, GALR2 antag 31*, S1P2 ag -8, GALR2 blk conf 27 and BLA inh counter 22.
